Assay results taken from the supplement of paper PMC12669032.
Values without a mark were called inactive.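 Rule for the calls: active = AUC reduced over 20% with Padj below 0.05 in at least 2 of 3 replicates; inactive = otherwise.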

tested on: Bacteroides uniformis; assay: growth AUC relative to DMSO control (median of replicates) (fraction); higher = more growth (less inhibition), active = hit call of the paper; details: 20 µM; 24 h
In short: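 OD600 was recorded every hour for 24 h in anaerobic monocultures of gut bacteria kept at 37 °C in mGAM, seeded at OD600 0.05 and given 20 µM compound in 1% DMSO. The area under each growth curve was scaled to the plate median of solvent-only wells, or to row and column medians for the industrial chemical plate. Before this step, the minimum OD was set to 0. Reported values are medians of three biological replicates run on separate days.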

Structure (SMILES) | growth AUC
Cc1cccc(C)c1N | 1.06
C=CCOC(=O)C(C)(C)OC(=O)c1cc(-n2c(=O)cc(C(F)(F)F)n(C)c2=O)ccc1Cl | 0.975
CCOP(=O)(NC(C)C)Oc1ccc(S(C)(=O)=O)c(C)c1 (configuration not stated) | 1.01
Cc1cc(OC(=O)N(C)C)nn1C(=O)N(C)C | 0.979
CCCCCCCCSC(=O)Oc1cc(Cl)nnc1-c1ccccc1 | 0.91
CC1(C(=O)Nc2ccc(O)c(Cl)c2Cl)CCCCC1 | 0.962
CC(Oc1ccc(Oc2ccc(Cl)cc2Cl)cc1)C(=O)O (racemic) | 0.98
C[Si](Cn1cncn1)(c1ccc(F)cc1)c1ccc(F)cc1 | 0.913
CN(C)C1CSSSC1.O=C(O)C(=O)O | 1.23
COP(=S)(OC)SCn1nnc2ccccc2c1=O | 0.986
CCSC(=O)N1CCCCCC1 | 0.966
O=C(O)c1c(Cl)ccc2cc(Cl)cnc12 | 1
CCCSP(=S)(OCC)Oc1ccc(SC)cc1 (configuration not stated) | 0.998
Cc1cc(C(F)(C(F)(F)F)C(F)(F)F)ccc1NC(=O)c1cccc(I)c1C(=O)NC(C)(C)CS(C)(=O)=O | 1.01
Cc1cc(Cl)ccc1O | 1
COc1cc(OC)nc(NC(=O)NS(=O)(=O)c2ncccc2C(=O)N(C)C)n1 | 1.01
Cc1cccc2sc3nncn3c12 | 1.01
